This is part of a sample that, as a whole, favours compounds with a hit. Of some 83,000 tested, about 20% had one in any assay.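 The endpoint reported here, percent growth, reads 100 for growth as untreated, 0 for no net growth and -100 for all cells dead.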 A number with no mark means an inactive call. Activity calls are given as the source filed them. Rule for the calls: active = growth percent below 10; inactive = the rest.
How the values were obtained:
Experiment in all cases: NCI-60 one-dose screen, 48 h (100 = growth as untreated, 0 = no growth, -100 = all killed)
Conditions in all cases: 10 µM unless noted
DU-145 prostate = system: DU-145 prostate
K-562 leukemia = system: K-562 leukemia
MALME-3M melanoma = system: MALME-3M melanoma
MDA-MB-231 breast = system: MDA-MB-231 breast
RXF 393 renal = system: RXF 393 renal
SF-268 CNS = system: SF-268 CNS
SF-295 CNS = system: SF-295 CNS
SF-539 CNS = system: SF-539 CNS
UACC-257 melanoma = system: UACC-257 melanoma
M14 melanoma = system: M14 melanoma
HCT-15 colon = system: HCT-15 colon
HT29 colon = system: HT29 colon
SNB-75 CNS = system: SNB-75 CNS
SNB-19 CNS = system: SNB-19 CNS
U251 CNS = system: U251 CNS
PC-3 prostate = system: PC-3 prostate
SK-MEL-5 melanoma = system: SK-MEL-5 melanoma
LOX IMVI melanoma = system: LOX IMVI melanoma
SK-MEL-28 melanoma = system: SK-MEL-28 melanoma
UACC-62 melanoma = system: UACC-62 melanoma

| SMILES | growth (DU-145 prostate) | growth (K-562 leukemia) | growth (MALME-3M melanoma) | growth (MDA-MB-231 breast) | growth (RXF 393 renal) | growth (SF-268 CNS) | growth (SF-295 CNS) | growth (SF-539 CNS) | growth (UACC-257 melanoma) | growth (M14 melanoma) | growth (HCT-15 colon) | growth (HT29 colon) | growth (SNB-75 CNS) | growth (SNB-19 CNS) | growth (U251 CNS) | growth (PC-3 prostate) | growth (SK-MEL-5 melanoma) | growth (LOX IMVI melanoma) | growth (SK-MEL-28 melanoma) | growth (UACC-62 melanoma) |
| --- | --- | --- | --- | --- | --- | --- | --- | --- | --- | --- | --- | --- | --- | --- | --- | --- | --- | --- | --- | --- |
| CCc1c2c(nc3ccc(OC(=O)NCc4ccc(B5OC(C)(C)C(C)(C)O5)cc4)cc13)-c1cc3c(c(=O)n1C2)COC(=O)[C@]3(O)CC | 3.45% (active) | 10.8% | -44.1% (active) | 13% | -61.9% (active) | -5.02% (active) | -0.543% (active) | -47.1% (active) | -44.5% (active) | -16.1% (active) | 10.4% | 25.2% | -22.1% (active) | 1.93% (active) | -33.3% (active) | 14.7% | -87.4% (active) | -71.6% (active) | 3.27% (active) | – |
| N#CCN1C(=O)C2C3=C(CCCC3)SC2N=C1CN1CCCC1 (stereo not drawn) | 99.7% | 70.1% | 111% | 94.9% | 88.6% | 118% | 107% | 92.5% | 96.8% | 120% | 74.4% | 110% | 88.3% | 106% | 102% | 48.5% | 98.2% | 97.7% | 120% | – |
| CCSC1=NC2C(N(CC)C(=O)N2CC)N1/N=C/C=C/c1ccccc1[N+](=O)[O-] (stereo not drawn) | 5.79% (active) | 10.4% | 36.2% | -1.7% (active) | 41.5% | 45.2% | 8.87% (active) | -26.3% (active) | 61.1% | 6.53% (active) | 10.7% | 3.47% (active) | 23.8% | 22.1% | 12.7% | 22.9% | -38.6% (active) | 14.3% | 54.5% | – |
| Cc1cccc(-c2nc(N(C)c3ccc4ncsc4c3)c3ccccc3n2)n1 | 94.1% | 21.6% | 79.5% | 63.6% | 84.3% | 94.1% | 77% | 92.1% | 76.1% | 54.1% | 51.5% | 50.1% | 94% | 77.1% | 82.2% | 45.5% | 22.4% | 77.5% | 72% | – |
| COc1ccc(-c2csc(C3=C(O)CN(C(C)C)C3=N)n2)cc1OC | 108% | 87.7% | 96.4% | 81.1% | 83.6% | 117% | 113% | 88.9% | 105% | 136% | 103% | 102% | 112% | 104% | 98.3% | – | 82.5% | 94.1% | 123% | 97.3% |
| CC1O[C@@H](OC2[C@H](OC(=O)/C=C/c3ccc(O)c(O)c3)C(COC3O[C@H](C)C(O)C(O)[C@@H]3O)O[C@@H](OCCc3ccc(O)c(O)c3)[C@H]2O)[C@@H](O)C(O)[C@H]1O (stereo partly drawn) | 106% | 105% | 88.1% | 108% | 125% | 103% | 103% | 94.2% | 80.8% | 97.1% | 100% | 100% | 85.7% | 107% | 99.4% | – | 103% | 102% | 110% | 101% |
| CCN(CC)c1ccc2nc3c4ccccc4c(=NC(=O)c4ccccc4-c4c5ccc(N(CC)CC)cc5[o+]c5cc(N(CC)CC)ccc45)cc-3oc2c1 | -89.4% (active) | -85.7% (active) | 54.9% | 52.8% | 61.6% | 60.5% | -50.3% (active) | 67% | 49.7% | -3.37% (active) | 6.13% (active) | 1.92% (active) | 67.7% | -22.3% (active) | 20.5% | – | -69.8% (active) | -30.4% (active) | 97.4% | 67.5% |
| CCCCCCCCCCN(CCCCCCCCCC)CC(=O)c1ccc2cc(Br)c3ccccc3c2c1 | 71.7% | -46.6% (active) | -78.2% (active) | 67.1% | 95.5% | 81% | 91.8% | 89% | 87% | -11.7% (active) | 64.9% | 3.77% (active) | 68.7% | 88% | -9.35% (active) | – | 93.6% | 21.6% | 113% | 93.9% |
| NC(=N\N=C/c1cccc([N+](=O)[O-])c1)/C(N)=N\N=C/c1cccc([N+](=O)[O-])c1 | 58.1% | 36.1% | 81.4% | 93.4% | 72.9% | 65.9% | 92.9% | 89.1% | 85.6% | 92.8% | 51.9% | 99.3% | 35.1% | 105% | 76.6% | – | 58.2% | 82% | 77.9% | 65% |
| O=S(=O)(Nc1cccc(Cl)c1)c1ccc(-c2cnc(C3CC3)o2)cc1 | 20.4% | 9.52% (active) | 58.2% | 23.3% | 13.8% | 51% | 15.5% | -0.0211% (active) | 63.8% | 16.2% | 23.9% | 3.59% (active) | -25.8% (active) | 24.1% | 22.9% | – | 16.4% | 35.4% | 68.4% | 29.2% |
| CCN(CC)CCN1C(=O)c2c(c(C)c3c(oc4cc(O)ccc43)c2C)C1=O | -89.2% (active) | -58.5% (active) | 84.2% | -68.7% (active) | 79.4% | 74.5% | 103% | 90.8% | 97.7% | -79.3% (active) | -58.9% (active) | -37.2% (active) | 90.3% | 9.88% (active) | -87.9% (active) | – | 79% | 94% | 63.1% | 86.2% |
| C[C@]12CC[C@@H]3c4cc(OC(F)F)c(O)cc4CC[C@H]3[C@@H]1CC[C@@H]2OS(N)(=O)=O | 9.56% (active) | 14.1% | 27.1% | 50.9% | 19.1% | 58.3% | 12.8% | 5.62% (active) | 71.8% | 17.6% | 26.6% | 19.5% | -8.09% (active) | 51% | 30% | – | 0.18% (active) | 40.4% | 57.4% | – |
| CC(=O)n1c(-c2ccc(Cl)cc2)nc2c(c1=O)C(c1ccc(Cl)cc1)c1sc3c(Cl)cccc3c1O2 (stereo not drawn) | 2.09% (active) | -0.184% (active) | 51.8% | -28.8% (active) | -25.4% (active) | -0.0873% (active) | -20% (active) | -63.2% (active) | 21.3% | -39.3% (active) | -37.4% (active) | -52.4% (active) | -22% (active) | 14.2% | -37.7% (active) | – | -17.7% (active) | -33.8% (active) | 18% | 3.42% (active) |
| N#Cc1nc(C#N)c(Sc2ccccc2)c(Sc2ccccc2)c1Sc1ccccc1 | -47.8% (active) | -41.2% (active) | -20.6% (active) | -32.7% (active) | -38.7% (active) | -67.6% (active) | 1.87% (active) | -86.6% (active) | -59.2% (active) | -28.9% (active) | -53.7% (active) | -67.2% (active) | -61.2% (active) | -45.7% (active) | -81.9% (active) | – | -93.2% (active) | -79.2% (active) | -84.3% (active) | -57.2% (active) |
| CCN1C(=O)N(CC)C2Nn3c(s/c(=C\c4cccc([N+](=O)[O-])c4)c3=O)=NC21 (stereo not drawn) | 30.5% | 19.9% | 57.8% | 30.7% | 25.4% | 63.9% | 31% | 12.8% | 77.5% | 22.2% | 31.8% | 74.9% | 20% | 53.3% | 33.5% | – | 31.8% | 56.4% | 57.3% | 47% |
| COc1ccc(NC(=O)CSc2nc(C)c(C(C)=O)n2-c2ccc([N+](=O)[O-])cc2)cc1 | 113% | 96.6% | 91.3% | 80.3% | 84.9% | 108% | 89% | 102% | 98.4% | 94.9% | 85.7% | 90.8% | 90% | 85.9% | 93.8% | – | 91.5% | 89.7% | 89.8% | 73.1% |
